Laboratory results as given in PubChem BioAssay (EPA / NIEHS).
Calls of active or inactive are those of the source. Rule for the calls: active = hit-call score of the fitted dose curve at least 0.9, where 1 is the maximum; inactive = score below 0.9.

Columns and labels:
[1] = CEETOX_H295R_PROG: CeeTox H295R High-throughput Steroidogenesis Assay for Progesterone (PROG) (AID 2283442); conditions: actives raise or lower the signal;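 note: human H295R adrenal cells primed with 10 µM forskolin before dosing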
Outline: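 H295R adrenal cells prestimulated 48 h with 10 uM forskolin, then exposed 48 h to test chemical in 0.1% DMSO. Progesterone in medium quantified by HPLC-MS/MS after MTBE extraction; viability checked by MTT in same wells.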

[2] = read-out: Tumor necrosis factor receptor superfamily member 6 (Homo sapiens) (UniProt P25445); experiment: LTEA_HepaRG_FAS: Life Technologies and Expression Analysis (LTEA) Assay for Fas cell surface death receptor (FAS) using HepaRG (AID 2283447); conditions: mRNA level, 48 h; actives raise or lower the signal
Outline: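 Differentiated HepaRG cells in serum-free induction medium were exposed 48 h to 8 half-log concentrations up to 100 uM in 0.5% DMSO, in duplicate. FAS mRNA was measured by qRT-PCR normalised to ACTB, GAPDH and POLR2A; bidirectional fit versus DMSO.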

[3] = read-out: Fatty acid synthase (Homo sapiens) (UniProt P49327); experiment: LTEA_HepaRG_FASN: Life Technologies and Expression Analysis (LTEA) Assay for Fatty Acid Synthase (FASN) using HepaRG (AID 2283448); conditions: mRNA level, 48 h; actives raise or lower the signal
Outline: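 HepaRG, 48 h exposure, 8-pt half-log series top 100 uM, 0.5% DMSO vehicle, duplicates. Readout: FASN transcript by Fluidigm qRT-PCR; housekeeping-normalized; bidirectional curve fit vs DMSO baseline.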

[4] = read-out: Cyclin D2 (CCND2), CCND2 (gene 894); experiment: LTEA_HepaRG_CCND2: Life Technologies and Expression Analysis (LTEA) Assay for Cyclin D2 (CCND2) using HepaRG (AID 2283449); conditions: mRNA level, 48 h; actives raise or lower the signal;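 note: CCND2 transcript measured by TaqMan qRT-PCR and normalised to three housekeeping genes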
Outline: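 HepaRG, 48 h dosing, 8-pt half-log curve from 100 uM, 0.5% DMSO; duplicate wells. Readout: CCND2 transcript by microfluidic qRT-PCR, housekeeping-normalised; bidirectional fit vs DMSO baseline.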

[5] = read-out: Cyclin Dependent Kinase Inhibitor 1A (CDKN1A), CDKN1A (gene 1026); experiment: LTEA_HepaRG_CDKN1A: Life Technologies and Expression Analysis (LTEA) Assay for Cyclin Dependent Kinase Inhibitor 1A (CDKN1A) using HepaRG (AID 2283450); conditions: mRNA level, 48 h; actives raise or lower the signal
Outline: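 Differentiated HepaRG cells in serum-free induction medium, exposed 48 h in duplicate to eight half-log concentrations up to 100 uM in 0.5% DMSO. mRNA measured by TaqMan qRT-PCR, normalized to ACTB, GAPDH, POLR2A; bidirectional fit versus DMSO.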

[6] = read-out: catalase (CAT), CAT (gene 847); experiment: LTEA_HepaRG_CAT: Life Technologies and Expression Analysis (LTEA) Assay for catalase (CAT) using HepaRG (AID 2283452); conditions: mRNA level, 48 h; actives raise or lower the signal
Outline: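 HepaRG cells in serum-free induction medium, 0.5% DMSO vehicle, exposed 48 h in duplicate over 8 half-log concentrations from 100 uM. CAT mRNA measured by qRT-PCR, normalized to ACTB, GAPDH, POLR2A; bidirectional fit versus DMSO.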

[7] = read-out: flavin-containing dimethylaniline monooxygenases 3 (FMO3), FMO3 (gene 2328); experiment: LTEA_HepaRG_FMO3: Life Technologies and Expression Analysis (LTEA) Assay for flavin-containing dimethylaniline monooxygenases 3 (FMO3) using HepaRG (AID 2283453); conditions: mRNA level, 48 h; actives raise or lower the signal
Outline: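 Eight-point concentration-response in serum-free HepaRG cultures (top 100 uM, 0.5% DMSO, 48 h). Read-out: FMO3 mRNA level normalized to three endogenous control genes, fitted bidirectionally versus vehicle.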

[8] = read-out: CFLAR gene, CFLAR (gene 8837); experiment: LTEA_HepaRG_CFLAR: Life Technologies and Expression Analysis (LTEA) Assay for CFLAR gene using HepaRG (AID 2283455); conditions: mRNA level, 48 h; actives raise or lower the signal
Outline: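 qRT-PCR read-out (Fluidigm/TaqMan) of CFLAR mRNA, normalized to three housekeeping genes, in differentiated human HepaRG cells after 48 h chemical exposure; 8-point half-log series from 100 uM in 0.5% DMSO; bidirectional curve fitting versus DMSO.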

[9] = read-out: Forkhead box O1 (FOXO1), FOXO1 (gene 2308); experiment: LTEA_HepaRG_FOXO1: Life Technologies and Expression Analysis (LTEA) Assay for Forkhead box O1 (FOXO1) using HepaRG (AID 2283456); conditions: mRNA level, 48 h; actives raise or lower the signal
Outline: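 HepaRG, 48 h exposure, 8-pt half-log series from 100 uM in 0.5% DMSO, duplicates; Fluidigm qRT-PCR mRNA, housekeeping-normalised; bidirectional fit vs DMSO baseline.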

[10] = read-out: growth arrest and DNA damage 45 (GADD45A), GADD45A (gene 1647); experiment: LTEA_HepaRG_GADD45A: Life Technologies and Expression Analysis (LTEA) Assay for growth arrest and DNA damage 45 (GADD45A) using HepaRG (AID 2283458); conditions: mRNA level, 48 h; actives raise or lower the signal
Outline: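 HepaRG, 48 h exposure, 8 conc. (top 100 uM, half-log steps), 0.5% DMSO vehicle, duplicates. Read-out: qRT-PCR mRNA level, housekeeping-normalized (ACTB/GAPDH/POLR2A). Curves fit bidirectionally vs DMSO baseline.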

[11] = read-out: Forkhead box O3 (FOXO3), FOXO3 (gene 2309); experiment: LTEA_HepaRG_FOXO3: Life Technologies and Expression Analysis (LTEA) Assay for Forkhead box O3 (FOXO3) using HepaRG (AID 2283459); conditions: mRNA level, 48 h; actives raise or lower the signal
Outline: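 qRT-PCR readout of FOXO3 transcript, normalized to three housekeeping genes (ACTB, GAPDH, POLR2A); gain or loss fitted against 0.5% DMSO vehicle. HepaRG cells, 48 h chemical exposure, 8-point half-log series, top 100 uM.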

[12] = read-out: ABC Transporter (ABCB1), ABCB1 (gene 5243); experiment: LTEA_HepaRG_ABCB1: Life Technologies and Expression Analysis (LTEA) Assay for ABC Transporter (ABCB1) using HepaRG (AID 2283460); conditions: mRNA level, 48 h; actives raise or lower the signal
Outline: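 HepaRG, 48 h exposure, 8-pt half-log series from 100 uM, 0.5% DMSO vehicle, duplicates. Readout: ABCB1 transcript by Fluidigm TaqMan qRT-PCR, housekeeping-normalized; bidirectional curve fit vs DMSO baseline.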

[13] = read-out: growth arrest and DNA damage 45 (GADD45B), GADD45B (gene 4616); experiment: LTEA_HepaRG_GADD45B: Life Technologies and Expression Analysis (LTEA) Assay for growth arrest and DNA damage 45 (GADD45B) using HepaRG (AID 2283461); conditions: mRNA level, 48 h; actives raise or lower the signal
Outline: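 Differentiated human HepaRG cells in serum-free induction medium exposed 48 h in duplicate to eight concentrations, top 100 uM, half-log steps, 0.5% DMSO. GADD45B mRNA by TaqMan qRT-PCR, normalized to ACTB, GAPDH, POLR2A; bidirectional fit versus DMSO.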

[14] = read-out: ABC Transporter (ABCC3), ABCC3 (gene 8714); experiment: LTEA_HepaRG_ABCC3: Life Technologies and Expression Analysis (LTEA) Assay for ABC Transporter (ABCC3) using HepaRG (AID 2283462); conditions: mRNA level, 48 h; actives raise or lower the signal
Outline: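 Differentiated human HepaRG cells exposed 48 h in serum-free induction medium, 0.5% DMSO vehicle, 8-point half-log series to 100 uM in duplicate. ABCC3 mRNA by qRT-PCR, normalised to ACTB, GAPDH, POLR2A; bidirectional fit vs DMSO.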

[15] = read-out: ABC Transporter (ABCB11), ABCB11 (gene 8647); experiment: LTEA_HepaRG_ABCB11: Life Technologies and Expression Analysis (LTEA) Assay for ABC Transporter (ABCB11) using HepaRG (AID 2283463); conditions: mRNA level, 48 h; actives raise or lower the signal
Outline: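 HepaRG, 48 h exposure, 8-pt half-log CRC top 100 uM, 0.5% DMSO vehicle, duplicates. Readout: TaqMan qRT-PCR of ABCB11 mRNA, housekeeping-normalized (ACTB/GAPDH/POLR2A). Bidirectional fit vs DMSO baseline.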

[16] = read-out: ABC Transporter (ABCC2), ABCC2 (gene 1244); experiment: LTEA_HepaRG_ABCC2: Life Technologies and Expression Analysis (LTEA) Assay for ABC Transporter (ABCC2) using HepaRG (AID 2283464); conditions: mRNA level, 48 h; actives raise or lower the signal
Outline: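 Differentiated HepaRG cells in serum-free induction medium exposed 48 h to eight half-log concentrations up to 100 uM, 0.5% DMSO, in duplicate. ABCC2 mRNA measured by qRT-PCR (TaqMan, Fluidigm), normalized to ACTB, GAPDH and POLR2A. Fitted in both directions against DMSO.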

[17] = read-out: Broad substrate specificity ATP-binding cassette transporter ABCG2 (Homo sapiens) (UniProt Q9UNQ0); experiment: LTEA_HepaRG_ABCG2: Life Technologies and Expression Analysis (LTEA) Assay for ABC Transporter (ABCG2) using HepaRG (AID 2283465); conditions: mRNA level, 48 h; actives raise or lower the signal
Outline: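 HepaRG, 48 h exposure, 8-pt half-log series from 100 uM, 0.5% DMSO vehicle, duplicates. Readout: ABCG2 transcript by qRT-PCR (Fluidigm array), housekeeping-normalized; bidirectional curve fit relative to DMSO baseline.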

Measured: AC50

Fatty acid synthase (Homo sapiens), sequence (P49327 whole entry, looked up): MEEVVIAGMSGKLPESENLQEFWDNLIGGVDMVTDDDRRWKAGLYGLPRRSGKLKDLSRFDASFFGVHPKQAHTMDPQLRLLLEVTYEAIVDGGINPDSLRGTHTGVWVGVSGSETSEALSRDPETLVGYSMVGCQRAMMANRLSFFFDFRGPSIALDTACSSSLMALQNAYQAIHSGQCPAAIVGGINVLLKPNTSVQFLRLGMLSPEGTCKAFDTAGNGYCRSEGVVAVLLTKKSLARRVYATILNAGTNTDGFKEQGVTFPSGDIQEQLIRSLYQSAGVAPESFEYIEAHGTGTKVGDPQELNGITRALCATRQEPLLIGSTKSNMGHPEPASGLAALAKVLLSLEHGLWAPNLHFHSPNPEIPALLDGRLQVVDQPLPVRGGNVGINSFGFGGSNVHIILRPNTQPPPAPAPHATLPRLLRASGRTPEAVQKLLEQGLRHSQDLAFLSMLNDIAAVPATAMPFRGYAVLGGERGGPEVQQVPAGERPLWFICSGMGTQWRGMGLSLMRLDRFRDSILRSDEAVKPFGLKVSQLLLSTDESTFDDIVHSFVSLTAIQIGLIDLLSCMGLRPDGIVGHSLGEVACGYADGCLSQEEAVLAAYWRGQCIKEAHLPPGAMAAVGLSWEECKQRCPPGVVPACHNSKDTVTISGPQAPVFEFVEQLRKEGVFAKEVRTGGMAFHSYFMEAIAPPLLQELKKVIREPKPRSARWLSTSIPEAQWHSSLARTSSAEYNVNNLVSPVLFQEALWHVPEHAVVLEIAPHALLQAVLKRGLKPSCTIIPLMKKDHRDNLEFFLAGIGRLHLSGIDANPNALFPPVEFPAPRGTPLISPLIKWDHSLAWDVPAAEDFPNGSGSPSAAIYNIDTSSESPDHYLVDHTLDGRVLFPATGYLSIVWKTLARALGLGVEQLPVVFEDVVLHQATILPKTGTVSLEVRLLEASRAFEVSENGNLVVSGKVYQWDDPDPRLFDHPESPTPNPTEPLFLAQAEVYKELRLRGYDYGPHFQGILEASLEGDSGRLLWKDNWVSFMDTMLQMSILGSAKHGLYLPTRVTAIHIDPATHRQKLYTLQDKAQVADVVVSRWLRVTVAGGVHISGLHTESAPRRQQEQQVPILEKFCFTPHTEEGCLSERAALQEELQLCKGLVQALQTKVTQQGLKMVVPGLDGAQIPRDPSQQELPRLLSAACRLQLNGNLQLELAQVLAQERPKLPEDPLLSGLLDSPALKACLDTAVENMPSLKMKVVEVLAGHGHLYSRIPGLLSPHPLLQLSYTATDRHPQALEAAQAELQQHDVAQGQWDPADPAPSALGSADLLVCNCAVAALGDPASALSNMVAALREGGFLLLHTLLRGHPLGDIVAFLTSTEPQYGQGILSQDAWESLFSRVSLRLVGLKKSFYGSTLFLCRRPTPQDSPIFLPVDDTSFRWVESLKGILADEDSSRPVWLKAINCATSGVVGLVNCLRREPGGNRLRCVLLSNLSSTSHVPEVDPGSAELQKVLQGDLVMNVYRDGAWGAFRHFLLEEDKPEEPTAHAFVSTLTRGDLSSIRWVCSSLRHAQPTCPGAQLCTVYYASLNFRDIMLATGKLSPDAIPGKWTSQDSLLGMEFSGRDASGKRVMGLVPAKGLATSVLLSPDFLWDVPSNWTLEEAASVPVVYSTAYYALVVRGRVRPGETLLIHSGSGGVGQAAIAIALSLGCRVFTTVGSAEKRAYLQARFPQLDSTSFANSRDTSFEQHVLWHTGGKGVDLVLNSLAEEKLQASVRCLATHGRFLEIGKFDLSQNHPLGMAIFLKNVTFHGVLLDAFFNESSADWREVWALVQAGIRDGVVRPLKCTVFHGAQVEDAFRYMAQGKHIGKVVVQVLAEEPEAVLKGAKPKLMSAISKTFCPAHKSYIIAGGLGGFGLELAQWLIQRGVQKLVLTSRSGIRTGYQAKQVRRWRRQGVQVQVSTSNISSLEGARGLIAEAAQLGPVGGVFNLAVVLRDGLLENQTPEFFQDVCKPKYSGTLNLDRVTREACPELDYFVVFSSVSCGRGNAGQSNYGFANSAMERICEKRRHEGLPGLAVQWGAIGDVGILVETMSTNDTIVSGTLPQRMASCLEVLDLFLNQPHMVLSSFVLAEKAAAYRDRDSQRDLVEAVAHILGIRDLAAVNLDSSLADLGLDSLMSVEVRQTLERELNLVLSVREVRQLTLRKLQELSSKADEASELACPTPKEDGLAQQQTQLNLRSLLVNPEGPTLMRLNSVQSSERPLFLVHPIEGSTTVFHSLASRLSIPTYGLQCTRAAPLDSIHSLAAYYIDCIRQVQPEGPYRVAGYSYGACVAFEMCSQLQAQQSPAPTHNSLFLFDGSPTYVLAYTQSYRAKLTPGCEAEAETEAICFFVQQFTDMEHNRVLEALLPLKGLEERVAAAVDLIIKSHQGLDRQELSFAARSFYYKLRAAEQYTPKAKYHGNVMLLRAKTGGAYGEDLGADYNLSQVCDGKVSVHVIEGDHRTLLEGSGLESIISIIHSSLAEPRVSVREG
Broad substrate specificity ATP-binding cassette transporter ABCG2 (Homo sapiens), sequence (Q9UNQ0 whole entry, looked up): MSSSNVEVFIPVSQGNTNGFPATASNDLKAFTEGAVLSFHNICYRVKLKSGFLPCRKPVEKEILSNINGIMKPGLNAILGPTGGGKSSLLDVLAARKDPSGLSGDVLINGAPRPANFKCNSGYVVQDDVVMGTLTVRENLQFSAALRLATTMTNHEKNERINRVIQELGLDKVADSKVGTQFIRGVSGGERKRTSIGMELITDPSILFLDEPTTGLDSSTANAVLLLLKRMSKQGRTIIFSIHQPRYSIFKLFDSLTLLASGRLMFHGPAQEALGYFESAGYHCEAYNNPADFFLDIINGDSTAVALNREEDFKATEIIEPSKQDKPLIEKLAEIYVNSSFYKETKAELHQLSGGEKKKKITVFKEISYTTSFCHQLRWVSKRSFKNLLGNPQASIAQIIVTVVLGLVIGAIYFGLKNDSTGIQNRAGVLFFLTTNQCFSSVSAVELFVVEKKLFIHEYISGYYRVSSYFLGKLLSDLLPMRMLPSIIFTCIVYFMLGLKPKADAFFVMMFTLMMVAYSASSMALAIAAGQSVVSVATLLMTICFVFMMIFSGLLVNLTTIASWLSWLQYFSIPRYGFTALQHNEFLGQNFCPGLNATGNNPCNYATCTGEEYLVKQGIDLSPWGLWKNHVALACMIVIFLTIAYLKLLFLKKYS

Clc1ccccc1C(c1ccccc1)(c1ccccc1)n1ccnc1
inactive: [2] | [4] | [8] | [9] | [10] | [11] | [13] | [16]
active: [1] 0.00734 µM | [3] 23.1 µM | [5] 91.2 µM | [6] 21 µM | [7] 96.5 µM | [12] 15.8 µM | [14] 78.3 µM | [15] 28.6 µM | [17] 37.5 µM
